PubChem BioAssay AID1159580 (chemical genetic matrix, 2015)
“And” between values parts separate entries of the source, which are not always exact repeats. Equal values may be shown once. The campaign covered roughly 5,500 compounds. About 2,000 (36%) were called active. Another 18% or so got no clear call; they are omitted. No stated cut-off is given here; in the data, active means normalized growth mostly below about 0.91 (no sharp cut-off); inconclusive means no clear call, values can overlap the other calls; inactive means mostly above about 0.92. This is one part of the list.

Test: chemical genetic growth profiling, strain panel (AID 1159580);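 further: tested at 20 µM; growth read once vehicle control cultures reached saturation at 30 °C; 1 = growth at the plate median or of vehicle wells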
Conditions: growth OD

Measured: normalized growth

Cc1ccc(/C(=C\CN2CCCC2)c2ccccn2)cc1
inactive: S. cerevisiae deletion strains, locus YJR075W, strain HOC1, stronger effect = lower value 1.01 and 0.98 | S. cerevisiae deletion strains, locus YKL009W, strain mrt4, stronger effect = lower value 0.996 | S. cerevisiae deletion strains, locus YKL068W, stronger effect = lower value 0.999 | S. cerevisiae deletion strains, locus YKL085W, strain MDH1 (second series), stronger effect = lower value 1.01 | S. cerevisiae deletion strains, locus YKL085W, strain MDH1, stronger effect = lower value 1.01 | S. cerevisiae deletion strains, locus YKL160W, strain elf1, stronger effect = lower value 1.03 | S. cerevisiae deletion strains, locus YKL190W, strain CNB1, stronger effect = lower value 1.02 | S. cerevisiae deletion strains, locus YKR001C, strain vps1, stronger effect = lower value 0.986 | S. cerevisiae deletion strains, locus YKR026C, strain gcn3, stronger effect = lower value 1 | S. cerevisiae deletion strains, locus YKR091W, strain srl3, stronger effect = lower value 0.991 | S. cerevisiae deletion strains, locus YLL001W, strain dnm1, stronger effect = lower value 1.04 | S. cerevisiae deletion strains, locus YLL026W, stronger effect = lower value 1.04 | S. cerevisiae deletion strains, locus YLL041C, strain sdh2, stronger effect = lower value 1.01 | S. cerevisiae deletion strains, locus YLR027C, strain aat2, stronger effect = lower value 1.04 | S. cerevisiae deletion strains, locus YLR039C, strain RIC1, stronger effect = lower value 1.03 | S. cerevisiae deletion strains, locus YLR058C, strain SHM2, stronger effect = lower value 1.01 | S. cerevisiae deletion strains, locus YLR102C, strain apc9, stronger effect = lower value 0.998 | S. cerevisiae deletion strains, locus YLR113W, strain HOG1, stronger effect = lower value 1.02 | S. cerevisiae deletion strains, locus YLR221C, strain rsa3, stronger effect = lower value 0.977 | S. cerevisiae deletion strains, locus YLR258W, strain gsy2, stronger effect = lower value 0.986 | S. cerevisiae deletion strains, locus YLR262C, strain YPT6 (second series), stronger effect = lower value 1.02 | S. cerevisiae deletion strains, locus YLR262C, strain YPT6, stronger effect = lower value 1.01 | S. cerevisiae deletion strains, locus YLR268W, strain sec22, stronger effect = lower value 0.999 | S. cerevisiae deletion strains, locus YLR320W, strain mms22, stronger effect = lower value 0.973 | S. cerevisiae deletion strains, locus YLR330W, strain CHS5, stronger effect = lower value 1.01 | S. cerevisiae deletion strains, locus YLR342W, strain FKS1 (second series), stronger effect = lower value 0.997 | S. cerevisiae deletion strains, locus YLR342W, strain FKS1, stronger effect = lower value 1.02 | S. cerevisiae deletion strains, locus YLR357W, strain rsc2, stronger effect = lower value 0.992 | S. cerevisiae deletion strains, locus YLR370C, strain arc18, stronger effect = lower value 1.01 | S. cerevisiae deletion strains, locus YLR371W, strain rom2, stronger effect = lower value 1.01 | S. cerevisiae deletion strains, locus YLR384C, strain iki3, stronger effect = lower value 1 | S. cerevisiae deletion strains, locus YLR418C, strain cdc73, stronger effect = lower value 0.991 | S. cerevisiae deletion strains, locus YML016C, strain PPZ1, stronger effect = lower value 1 | S. cerevisiae deletion strains, locus YML032C, strain rad52, stronger effect = lower value 1 | S. cerevisiae deletion strains, locus YML120C, strain ndi1, stronger effect = lower value 1.05 | S. cerevisiae deletion strains, locus YML124C, strain tub3, stronger effect = lower value 0.995 | S. cerevisiae deletion strains, locus YMR058W, strain fet3, stronger effect = lower value 1.02 | S. cerevisiae deletion strains, locus YMR078C, strain ctf18, stronger effect = lower value 0.997 | S. cerevisiae deletion strains, locus YMR125W, strain sto1, stronger effect = lower value 1.02 | S. cerevisiae deletion strains, locus YMR129W, stronger effect = lower value 1.01 | S. cerevisiae deletion strains, locus YMR205C, strain PFK2, stronger effect = lower value 1.02 | S. cerevisiae deletion strains, locus YMR223W, strain ubp8, stronger effect = lower value 0.998 | S. cerevisiae deletion strains, locus YMR231W, strain pep5, stronger effect = lower value 0.999 | S. cerevisiae deletion strains, locus YMR263W, strain SAP30, stronger effect = lower value 1.01 and 0.981 | S. cerevisiae deletion strains, locus YMR307W, strain GAS1, stronger effect = lower value 0.983 and 0.987 | S. cerevisiae deletion strains, locus YNL067W, strain RPL9B, stronger effect = lower value 1 | S. cerevisiae deletion strains, locus YNL071W, strain lat1, stronger effect = lower value 0.986 | S. cerevisiae deletion strains, locus YNL128W, strain TEP1, stronger effect = lower value 1.02 | S. cerevisiae deletion strains, locus YNL153C, strain GIM3, stronger effect = lower value 1.01 | S. cerevisiae deletion strains, locus YNL175C, strain NOP13, stronger effect = lower value 0.996 | S. cerevisiae deletion strains, locus YNL183C, strain NPR1, stronger effect = lower value 0.952 | S. cerevisiae deletion strains, locus YNL197C, strain WHI3, stronger effect = lower value 1.01 | S. cerevisiae deletion strains, locus YNL209W, strain ssb2, stronger effect = lower value 0.996 | S. cerevisiae deletion strains, locus YNL224C, strain SQS1, stronger effect = lower value 0.989 | S. cerevisiae deletion strains, locus YNL233W, strain BNI4, stronger effect = lower value 1.01 | S. cerevisiae deletion strains, locus YNL248C, strain rpa49, stronger effect = lower value 0.992 | S. cerevisiae deletion strains, locus YNL250W, strain rad50, stronger effect = lower value 1 | S. cerevisiae deletion strains, locus YNL271C, strain bni1, stronger effect = lower value 0.986 | S. cerevisiae deletion strains, locus YNL298W, strain CLA4, stronger effect = lower value 1 | S. cerevisiae deletion strains, locus YNL307C, strain MCK1, stronger effect = lower value 1.01 | S. cerevisiae deletion strains, locus YNL322C, strain KRE1 (second series), stronger effect = lower value 1.01 | S. cerevisiae deletion strains, locus YNL322C, strain KRE1, stronger effect = lower value 1.01 | S. cerevisiae deletion strains, locus YNR049C, strain mso1, stronger effect = lower value 1.01 | S. cerevisiae deletion strains, locus YNR052C, strain pop2, stronger effect = lower value 1 | S. cerevisiae deletion strains, locus YOL006C, strain TOP1, stronger effect = lower value 1 | S. cerevisiae deletion strains, locus YOL012C, strain htz1 1.12 | S. cerevisiae deletion strains, locus YOL147C, strain pex11, stronger effect = lower value 0.992 | S. cerevisiae deletion strains, locus YOR001W, strain rrp6, stronger effect = lower value 1.02 | S. cerevisiae deletion strains, locus YOR061W, strain CKA2, stronger effect = lower value 1.01 | S. cerevisiae deletion strains, locus YOR069W, strain VPS5, stronger effect = lower value 1.01 | S. cerevisiae deletion strains, locus YOR070C, strain gyp1, stronger effect = lower value 0.992 | S. cerevisiae deletion strains, locus YOR080W, strain dia2, stronger effect = lower value 1.02 | S. cerevisiae deletion strains, locus YOR083W, strain WHI5 (second series), stronger effect = lower value 0.985 | S. cerevisiae deletion strains, locus YOR083W, strain WHI5, stronger effect = lower value 1 | S. cerevisiae deletion strains, locus YOR106W, strain vam3, stronger effect = lower value 1.05 | S. cerevisiae deletion strains, locus YOR136W, strain idh2, stronger effect = lower value 1 | S. cerevisiae deletion strains, locus YOR144C, strain elg1, stronger effect = lower value 0.995 | S. cerevisiae deletion strains, locus YOR184W, strain ser1, stronger effect = lower value 1 | S. cerevisiae deletion strains, locus YOR231W, strain MKK1, stronger effect = lower value 0.984 | S. cerevisiae deletion strains, locus YOR265W, strain rbl2, stronger effect = lower value 1.01 | S. cerevisiae deletion strains, locus YOR270C, strain vph1, stronger effect = lower value 0.985 | S. cerevisiae deletion strains, locus YOR290C, strain snf2, stronger effect = lower value 0.96 | S. cerevisiae deletion strains, locus YOR316C, strain cot1, stronger effect = lower value 1 | S. cerevisiae deletion strains, locus YPL051W, strain arl3, stronger effect = lower value 1.02 | S. cerevisiae deletion strains, locus YPL055C, strain LGE1, stronger effect = lower value 1.02 | S. cerevisiae deletion strains, locus YPL078C, strain atp4, stronger effect = lower value 1.06 | S. cerevisiae deletion strains, locus YPL106C, strain sse1, stronger effect = lower value 0.987 | S. cerevisiae deletion strains, locus YPL240C, strain hsp82, stronger effect = lower value 1.04 | S. cerevisiae deletion strains, locus YPL241C, strain CIN2, stronger effect = lower value 1 and 0.988 | S. cerevisiae deletion strains, locus YPL256C, strain CLN2, stronger effect = lower value 1 | S. cerevisiae deletion strains, locus YPR119W, strain clb2, stronger effect = lower value 1 | S. cerevisiae deletion strains, locus YPR141C, strain kar3, stronger effect = lower value 0.998 | S. cerevisiae deletion strains, locus YPR163C, strain tif3, stronger effect = lower value 0.994 | S. cerevisiae deletion strains, locus YPR167C, strain met16, stronger effect = lower value 1 | S. cerevisiae deletion strains, strain wtn01, stronger effect = lower value 0.999 | S. cerevisiae strains, strain wild type, stronger effect = lower value 1.01
